Data on 40 molecules can be found in PubChem BioAssay (EPA / NIEHS).

In general, AC50 refers to the concentration at which the activity in the assay is half-maximal.

The structures appear in SMILES notation. Calls of active or inactive are those of the source. The calls were made as follows: active = hit-call score of the fitted dose curve at least 0.9, where 1 is the maximum; inactive = score below 0.9.

Read-out in this test: CFLAR gene, CFLAR (gene 8837)
In words: LTEA_HepaRG_CFLAR: Life Technologies and Expression Analysis (LTEA) Assay for CFLAR gene using HepaRG (AID 2283455). To be noted: mRNA level, 48 h; actives raise or lower the signal. The procedure:
LTEA_HepaRG is a cell based, multiplexed-readout assay that uses HepaRG, a human liver cell line, with measurements taken at 48 hours after chemical dosing on a 96-well plate.LTEA_HepaRG_CFLAR is one of 102 assay component(s) measured in the LTEA HepaRG cell culture assay. It is a marker of Cell proliferation, survival, death.Data from the assay component LTEA_HepaRG_CFLAR was analyzed into 1 endpoint. This assay endpoint, LTEA_HepaRG_CFLAR, was analyzed with bidirectional fitting relative to DMSO as the negative control and baseline of activity. Using a type of inducible reporter, measures of mRNA induction for gain or loss-of-signal activity can be used to understand regulation of transcription factor activity. To generalize the intended target to other relatable targets, this assay endpoint is annotated to the cell cycle intended target family, where the subfamily is Cell proliferation, survival, death.
A total of 1060 chemcials from the ToxCast library were tested in eight-point concentration-response experiments. Cell culture and cytotoxicity assays were conducted at Thermo Fisher Scientific's Custom Services facility (Madison, WI). A single lot of human HepaRG cells (Thermo Fisher Scientific, Frederick, MD) was used for the cell culture experiments. 96-well format collagen type I coated plates of human HepaRG cells were prepared using established methods. Briefly, cryopreserved HepaRG cells were thawed, plated at a density of approximately 100,000 cells/well in HepaRG Thaw, Plate, and General Purpose media (HPRG770, Thermo Fisher Scientific), and incubated for 48 hours. 0.5% DMSO was selected as vehicle control to balance the requisite need of DMSO in HepaRG cultures to maintain differentiation (for example, baseline metabolism, proportions of hepatocytes vs. cholangiocytes), while enabling further hepatic receptor pathway activation (for example, PXR and CAR) in response to chemical exposure. 48 hours after plating, the culture medium was replaced with HepaRG Serum-Free Incudtion Media. Cells were exposed to each test chemical in duplicate and maintained in CO2 incubators for another 48 hours. Chemical plates were thawed to room temperature and 200x concentrations of treatment groups were prepared. 8-point conentration-reponse curves were made with the highest exposure at 100 uM, followed by half-log dilutions, all in 0.5% DMSO. Each test plate contained variouse controls, induction positive controls (1mM phenobarbital), cytotoxicity positive controls ([…] aflatoxin B1), vehicle controls (0.5% DMSO), and total lysis controls (0.5% DMSO). Cell morphology images were taken using an Essen IncuCyte FLR automated microscope, with six 96-well plates imaged in about 24 minutes. Images were captured and exported and JPEG files. Spent culture media was transfered to black-well plates for the LDH assay, and remaining media was sorted at -80 C for later use. Cells were treated with RLT buffer and frozen until shipped for gene expression analysis. Total RNA was isolated from the cell suspension in 75 uL of Buffer RLT (Qiagen, Germantown, MD 20874) by Quintiles/Expression Analysis (Durham, NC) using a custom isolation procedure. Total RNA from each plate well was transferred to a preamplification plate. Fluidigm's 96.96 Dynamic ArrayTM (Fluidigm, Amsterdam, the Netherlands) technology was used for gene expression analyses by quantitative reverse transcription polymerase chain reaction (qRT-PCR, performed by Quintiles/Expression Analysis, Durham, NC)89. Standard TaqManTM Assays (Applied Biosystems/ThermoFisher Scientific, Foster City, CA) were used to assess the expression of 93 genes selected based on their selectivity and sensitivity to important hepatic receptors known to be modulated by environmental chemicals; importance in human hepatocyte functionality; and hepatotoxicity. […]
On to `COc1cc(C(C)C)c2c(c1)S(=O)(=O)N(COc1cc(=O)n3cccc(OCCN4CCCCC4)c3n1)C2=O`, for which the AC50 was 19.5 µM (active).

For `OCCNCCO`, the result was inactive.

On to `O=S1(=O)CCCO1`, for which the molecule was classed as inactive.

For `Cn1cc[nH]c1=S`, the molecule was classed as inactive.

For the molecule `CCCc1ccccc1`, the molecule was classed as inactive.

For `COCc1nnc(-c2ccc[n+]([O-])c2)n1-c1c(Cl)c(Cl)cc2[nH]c(=O)c(=O)[nH]c12`, the outcome was inactive.

With `COS(C)(=O)=O`, the molecule was classed as inactive.

On to `O=C(NO)C1(NS(=O)(=O)c2ccc(Oc3ccc(F)cc3)cc2)CCOCC1`, for which the outcome was inactive.

Consider `CC(C)C(=O)Nc1ccc([N+](=O)[O-])c(C(F)(F)F)c1`, for which the AC50 is 50 µM (active).

As for `Cn1c(=O)c2[nH]cnc2n(C)c1=O`, the result was inactive.

Regarding `CCc1cccc(CC)c1N`, the call was inactive.

For `Cc1ccc(S(=O)(=O)NC(=O)NN2CCCCCC2)cc1`, the molecule was classed as inactive.

As for `CCCCCCCCCCCCCCCCOS(=O)(=O)O`, the molecule was called inactive.

On to `CC(C)c1nnc2ccc(-c3ocnc3-c3cc(F)ccc3F)cn12`, for which the outcome was inactive.

For the molecule `OCc1ccccc1`, the molecule was called inactive.

On to `O=C(O)c1cccc(C[C@@H]2COc3ccc(OCc4nc5cc(F)ccc5s4)cc3[C@@H]2O)c1`, for which the molecule was called inactive.

On to `C[C@@H](Oc1ccc(CNC(=O)c2cccnc2Oc2ccc3c(c2)OCO3)c(F)c1)C(=O)O`, for which the outcome was inactive.

Consider `OC[C@H]1O[C@@H]2O[C@H]3[C@H](O)[C@@H](O)[C@@H](O[C@H]4[C@H](O)[C@@H](O)[C@@H](O[C@H]5[C@H](O)[C@@H](O)[C@@H](O[C@H]6[C@H](O)[C@@H](O)[C@@H](O[C@H]7[C@H](O)[C@@H](O)[C@@H](O[C@H]1[C@H](O)[C@H]2O)O[C@@H]7CO)O[C@@H]6CO)O[C@@H]5CO)O[C@@H]4CO)O[C@@H]3CO`, for which the molecule was classed as inactive.

For the molecule `OC(Cn1cncn1)(Cn1cncn1)c1ccc(F)cc1F`, the outcome was inactive.

Regarding `c1ccc(C(O[C@@H]2CCCN(CCc3ccc4c(c3)OCO4)C2)c2ccccc2)cc1`, the result was inactive.

As for `CCCCCCOC(=O)CC(CC(=O)OCCCCCC)(OC(=O)CCC)C(=O)OCCCCCC`, the outcome was inactive.

In the case of `CC(=O)c1ccccc1`, the call was inactive.

On to `CCOc1ccc2[nH]cc(C(=O)NCc3ccccc3)c(=O)c2n1`, for which the molecule was classed as inactive.

Take `CCCCCCCCCCCCCCO`: the molecule was classed as inactive.

In the case of `Cc1nccn1-c1ccc(Sc2cccc(C3(C(N)=O)CCOCC3)c2)cc1`, the AC50 was 28.3 µM (active).

`OC[C@H]1O[C@@](CO)(O[C@H]2O[C@H](CO)[C@@H](O)[C@H](O)[C@H]2O)[C@@H](O)[C@@H]1O`: the molecule was called inactive.

For the molecule `O=C(O)c1cccc(C(=O)O)c1`, the call was inactive.

On to `CCn1nc(C)c2c1C(=O)NCC(c1ccc(O)cc1)=N2`, for which the molecule was classed as inactive.

Take `CCc1ccc(O)c(C(C)(C)C)c1`: the result was inactive.

`NC(=O)N1c2ccccc2C=Cc2ccccc21`: the molecule was called inactive.

Consider `CCCCOC(=O)c1ccccc1`, for which the call was inactive.

As to `c1ccc2ncccc2c1`, the molecule was called inactive.

On to `CCCCCOC(C)=O`, for which the outcome was inactive.

With `C=CCc1cc(S(=O)(=O)c2ccc(O)c(CC=C)c2)ccc1O`, the molecule was called inactive.

For `Cc1nc(-c2ccccn2)ncc1C(=O)Nn1cc(C)c2cc(F)ccc21`, the outcome was inactive.

`C[C@]12C=CC(=O)C=C1CC[C@H]1[C@@H]3C[C@@H](O)[C@](O)(C(=O)CO)[C@@]3(C)C[C@H](O)[C@@]12F`: the call was inactive.

Take `CC[C@H](C)C(=O)O[C@H]1C[C@H](O)C=C2C=C[C@H](C)[C@H](CC[C@@H](O)C[C@@H](O)CC(=O)O)[C@H]21`: the call was inactive.

On to `OCCOCCOCCO`, for which the outcome was inactive.

On to `CC(C)CCCCCCOC(=O)C1CCCCC1C(=O)OCCCCCCC(C)C` (stereo not given), for which the call was inactive.

With `CCCCCCCC1CCC(=O)O1` (stereo not given), the call was inactive.
